Assay results: the supplement of paper PMC3334620
The full ranking holds about 33,000 sequences; the median of “E-score (-0.5 to 0.5)” is about -0.017, and the highest 2% start at about 0.3. For the sample, the highest values were picked, then their nearest neighbours and some sequences at random.

Biological target: T1, Sut1 (UniProt P53032)
T1 sequence: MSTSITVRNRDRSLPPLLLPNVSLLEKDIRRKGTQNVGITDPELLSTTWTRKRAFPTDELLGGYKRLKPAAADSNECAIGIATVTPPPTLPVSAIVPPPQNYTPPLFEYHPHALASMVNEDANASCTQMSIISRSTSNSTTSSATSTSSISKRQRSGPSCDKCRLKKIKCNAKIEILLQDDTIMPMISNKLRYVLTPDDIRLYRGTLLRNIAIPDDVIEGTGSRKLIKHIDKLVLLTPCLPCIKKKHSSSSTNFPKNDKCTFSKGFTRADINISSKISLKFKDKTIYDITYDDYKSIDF
Test: PBM E-score (8-mer binding enrichment) (E-score (-0.5 to 0.5)); higher = stronger / more preferred TF binding
Settings: protein concentration: 200 nM; construct: GST-full length
Summary of the method: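 GST-tagged yeast TFs (full-length or DNA-binding domain) were made by PURExpress in vitro transcription/translation and applied at about 100-200 nM to universal all-10-mer Agilent arrays. The arrays were made double-stranded by primer extension, on fresh or once-stripped slides. Bound protein was detected with fluorescent anti-GST, and scans were normalised with masliner. Each ungapped eight-base word, pooled with its reverse complement, received an E-score (modified Wilcoxon-Mann-Whitney statistic) from the Universal PBM Analysis Suite.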

Sequence	PBM E-score
CGTAATGC	0.0921
GTTATATA	0.286
AACTTATG	0.0687
GCAACGCC	-0.114
AGTCCTAT	0.0983
CAGTCGAC	-0.0872
CCCTAACA	0.071
CATCTCCG	0.478
AAAACTGA	0.12
TCCGAGAA	0.407
CAACCTAC	0.0861
CGGCGTAG	-0.176
GAGGAGTA	-0.0389
ATGCGCTA	-0.0278
AGTCCGCA	0.441
AATAAATG	0.179
AAAAAACA	0.313
GAATTCGA	0.0801
CTCGCCTA	-0.0978
CGCTCAGC	-0.105
CAAGAGAA	0.0231
AGATTAAT	0.222
CCGCCGGA	0.223
ATCCGGAC	0.362

Sequence	PBM E-score
AGCGTCCC	-0.168
AATATATT	0.31
GATTAAAC	0.114
ACGGACGA	0.1
TAGGTACA	-0.0499
TCTTCTAA	0.188
CCTCCGTA	0.0232
ATACAGTG	0.0667
GACGCTAC	-0.101
GTCTCGGA	0.316
AGACTCCG	0.47
GTAACGTA	0.0551
CGGCTTTA	0.0621
GCCTTGCC	-0.155
ACCTGTGG	-0.141
ACTCCCCG	0.196
AAAGCTCC	0.0815
ACCCGGTC	-0.124
CATCTTCG	-0.0746
ATGTTATG	0.211
AGCCGGTC	-0.166
CGGCCACC	-0.0332
CCACAAAA	0.0574
ACTACAAA	0.302

Sequence	PBM E-score
CATTCGGG	-0.0375
ACCCCGGA	0.426
AAACTATT	0.24
ATAGTCCA	0.0136
CGATGTCC	0.164
CCGGACAC	0.112
CCGGAACC	0.185
GATACGGA	0.364
AGCAGGTC	-0.176
ATCTCCCA	-0.155
ATCGGAGG	0.0998
ATCCGGGC	0.127
AGTCCGGC	0.467
GATATACA	0.194
TACTCGCA	0.0383
CGAGCGTC	-0.241
GCTGAAGA	-0.00656
AGAATGCA	0.0147
CAAAGAAA	0.115
AGATATAC	0.0915
AACTAAAA	0.31
CGCCGAGA	0.0729
CTTGAAAA	0.0874
CATGTATA	0.0763

Sequence	PBM E-score
CACTCCAA	0.0306
CTTTTGAA	0.152
CTCAAGCC	-0.126
GGGACTCA	-0.288
GCGCCTCA	-0.0448
TGCCTACA	-0.15
ATTATAAG	0.193
ACAACGGG	0.0387
GCGGCCCA	0.00935
TATCCGCA	0.169
CACCGGTG	0.0775
AATCCGTG	-0.153
TCTCGGAA	0.215
ACCATGAG	-0.166
AGAAGCCC	0.167
CGGAGAGA	0.317
GTTCGACA	-0.0722
AGAGTATA	0.00921
AAGAGACC	-0.0189
ATATCGGA	0.331
ACTCCCAT	-0.0456
ATAATATG	0.286
